From PubChem
Most compounds without a hit are left out; they make up all but 4.2% or so of the library.
uPA surface inh = qHTS for Inhibitors of Cell Surface uPA Generation; cell surface uPA generation assay, qHTS; Potency, µM (series often up to 38.3 µM), for inactives: at the top dose activity change, negative = inhibition, hits mostly inhibitors; actives 0.31% (n = 330,000); active means well fitted inhibition curve with a large enough effect; inconclusive means small, poorly fitted or top-dose-only effect; inactive means no such curve, though single readings can be large or run the other way; tested in mouse RAW 264.7 cells; further: potency means the concentration at half of the fitted maximal effect; on the % scale 0 is the no-effect control and ±100 the full control effect; nearly all actives have a fitted effect of over 55% in size
Sfp PPTase inh = qHTS Assay for Inhibitors of Bacillus subtilis Sfp phosphopantetheinyl transferase (PPTase) | AID 1490, 2009 | Potency, µM, for inactives: largest response in the series, negative = inhibition, usual class: inhibitors | Biochemical Sfp PPTase activity, qHTS | actives 3.5% (n = 310,000);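 further: the enzyme is Sfp with the accession as filed and its product quenches rhodamine fluorescence; potency means the concentration at half of the fitted maximal effect; 0% = enzyme reaction without inhibitor and -100% = no enzyme wells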
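Fluorescence-quenching assay with 15 nM Sfp, 5 uM rhodamine-CoA and 12.5 uM BHQ-2-labelled ybbR peptide in pH 7.6 Hepes/MgCl2 buffer. Enzyme was pre-incubated with compound for 15 min at room temperature. Rate was taken from the 30-min fluorescence change (525/598 nm).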
ClpP mod = qHTS Assay for Activators of ClpP. ATP-dependent Clp protease proteolytic subunit (Bacillus subtilis (strain 168)), P80244. Potency, µM (highest dose often 57.5 µM), for inactives: at the highest dose activity change, negative = active. purified B. subtilis ClpP, FRET peptide cleavage, 20 min. actives 1.9% (n = 340,000). AID 651965, 2013; active means well fitted falling curve with a large enough effect; inconclusive means small, poorly fitted or top-dose-only effect; inactive means no such curve, though single readings can be large or run the other way; further: potency means the concentration at half of the fitted maximal effect; the source files actives as falling curves though it sought activators and does not explain the sign; nearly all actives have a fitted effect of over 65% in size
Target sequence (P80244 whole entry, looked up): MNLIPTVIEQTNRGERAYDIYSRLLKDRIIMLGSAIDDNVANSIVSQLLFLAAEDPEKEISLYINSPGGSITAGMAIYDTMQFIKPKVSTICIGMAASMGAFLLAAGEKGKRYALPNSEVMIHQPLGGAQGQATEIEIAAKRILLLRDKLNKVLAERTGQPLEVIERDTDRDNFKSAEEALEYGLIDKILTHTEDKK
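Purified B. subtilis ClpP, 10 microg/mL final in Tris/HCl pH8 with KCl, BSA, glycerol and Tween-20, cleaved an Abz/nitrotyrosine-quenched decapeptide. Fluorescence (ex 320, em 430) was read at 0 and 20 min at room temperature. Delta was normalized to 5.8 microM ADEP and DMSO/no-enzyme controls.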
TCR act = Activators of T cell receptors: qHTS campaign; primary human leukocytes, anti-CD3, IL-2 HTRF, 48 h; Potency, µM (doses to about 9.22 µM), inactives show at the top dose activation of IL-2 secretion, actives largely listed as activators; 330,000 tested, under 10 active; AID 504894, 2011; further: % of control where 0% means no effect
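IL-2 produced over 48 hr by a-CD3 bead-stimulated primary human leukocytes exposed to compounds was detected with a homogeneous time-resolved FRET immunoassay, 665nm acceptor signal after 320nm excitation.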
The depositor's hits bear a star; ? = inconclusive; / = no result given; ! = not confirmed by another sample; [ ] = another dose, or the depositor's remark. Unless noted, the call rests on the fitted dose curve; in most records, active means well fitted curve in the direction sought with a large enough effect; inconclusive means small, poorly fitted or top-dose-only effect, or another doubt; inactive means no such curve, though single readings can be large; an effect the other way counts as inactive or inconclusive.

SMILES	uPA surface inh	Sfp PPTase inh	ClpP mod	TCR act
COc1ccccc1NC(=O)C1=C(C)Nc2nc(-c3ccco3)nn2C1c1ccccc1F (stereo not given)	/	/	-5%	/
COC(=O)c1c(NC(=O)c2c(-c3ccccc3Cl)noc2C)sc2c1CCC2	6%	28µM*	32µM*	4%
COc1ccc(CCNC(=S)N2CCC(Cc3ccccc3)CC2)cc1OC	/	4%	7.9µM*	2%
CCN1C2=NCCCN2c2cc(C)c(C)cc21	-6%	0%	28µM*	-5%
N#Cc1ccc(Oc2c(Cl)cncc2Cl)cc1	3%	7%	1%	0%
CCCCC(=O)NC(=S)Nc1c(C)cc(Br)cc1C	3%	35µM*	1%	0%[46.1 µM]
Cc1ccc2nsnc2c1NC(=O)Cc1ccc(Cl)cc1	-4%	8%	/	5%
Cc1ccc2oc(=O)c3c4cc(O)c(O)cc4oc3c2c1	/	9%	/	/
COc1ccc(-n2c(=O)cnc3cnc(Nc4ccccc4)nc32)cc1	/	19%	/	/
COc1ccc(-c2nc3ccccn3c2NCc2ccc3c(c2)OCO3)cc1	0%	-11%	?	2%[46.1 µM]
CCOC(=O)c1cnc(-n2nc(C)cc2C)[nH]c1=O	-1%	50µM*	0%	4%
O=C(Nc1ccc(F)cc1F)c1csc(-c2ccncc2)n1	0%	9%	/	0%
CCOC(=O)Cc1csc(NC(=O)c2cccc(OC)c2)n1	-1%	8%	0%	3%
CN(CC(=O)Nc1n[nH]c(=S)s1)S(=O)(=O)c1cccc2cccnc12	9%	40µM*	-1%	0%
O=C(Nc1nc2cc3c(cc2s1)OCO3)C1=COCCO1	2µM*	-1%	-5%	-5%
O=C(Nc1ccncc1)c1ccc2ccccc2c1	-2%	-9%	22µM*	/
O=[N+]([O-])c1ccccc1-c1ccc(C(=S)N2CCCC2)o1	-16%	7.9µM*	/	/
O=S(=O)(/N=S1/CC=CCN1S(=O)(=O)c1ccccc1)c1ccccc1 (stereo not given)	5%	1.4µM*	-2%	2%
CCOC(=O)c1nn(-c2ccc(Cl)cc2)c2nc(CC)c(C#N)c(=O)n12	1%	4%	896%	7%[46.1 µM]
CC1=NOC(=O)/C1=C/c1ccc(O)cc1	-1%	40µM*	/	-14%
Cc1cc2c(c(=O)n1Cc1cccnc1)C(c1ccccc1)C(C#N)=C(N)O2 (stereo not given)	6%	-25%	-1%	0%
O=C(O)C(=O)/C(=C\c1cccc2ccccc12)c1ccc2ccccc2n1	-12%	-3%	16µM*	-1%
CCC/C=C1/CCCOC(C(=O)NCCOC)(C(F)(F)F)C1 (stereo not given)	/	4%	/	/
CC(=O)c1ccc(N=Nc2ccc(N)cc2)cc1	4µM*	3%	-1%	2%
O=C(CSC(=S)N1CCOCC1)Nc1nc(=O)c2ccccc2s1	/	79µM*	/	4%[46.1 µM]
SMILES	uPA surface inh	Sfp PPTase inh	ClpP mod	TCR act
CCc1nc(SCC(=O)c2ccc3c(c2)OCCO3)c2ccccc2n1	-7%	50µM*	-2%	-7%
CC(OC(=O)CCCN=C1NS(=O)(=O)c2ccccc21)C(=O)Nc1ccc(F)c(F)c1F (stereo not given)	-3%	/	2%	8%
COc1ccc(CCNC(=O)c2cc(=O)[nH]c3ccc(S(=O)(=O)N4CCCCC4C)cc23)cc1OC (stereo not given)	/	/	-7%	/
COc1ccc(CNC(=O)c2sc3nc4n(c(=O)c3c2C)CCCCC4)cc1	/	/	2%	/
CO/N=C(/C(=O)N[C@@H]1C(=O)N2C(C(=O)O)=CCS[C@H]12)c1csc(N)n1	/	50µM*	/	/
CC(/C=N/n1c(-c2ccco2)n[nH]c1=S)=C\c1ccco1	-5%	45µM*	-3%	-1%[46.1 µM]
COc1ccc(OC)c(C(=O)CSc2nc3ncccc3[nH]2)c1	-6%	-13%	32µM*	1%
CCOc1ccc(C2=CS/C(=C(\C#N)c3nnc4n3CCCCC4)N2CC)cc1	-9%	-6%	0%	6%
Fc1cnc(N2CCN(c3ccccc3)CC2)nc1N1CCN(c2ccccc2)CC1	4%	?	32µM*	-2%[46.1 µM]
CCc1cccc2nc3c(c([Si](CC)(CC)CC)c12)Cn1c-3cccc1=O	/	79µM*	/	/
O=C(CSc1nnc(-c2cccc(F)c2)c(-c2cccc(F)c2)n1)NC1CCCCC1	/	/	-10%	/
CCOC(=O)C1=C(C)Nc2nc(=S)[nH]n2C1c1ccc(Cl)cc1 (stereo not given)	2%	7.9µM*	1%	-7%
Cc1cccn2c(=O)c3cc(C(=O)NCCc4ccccc4)c(=N)n(CCCn4ccnc4)c3nc12	7%	9%	18µM*	-19%
COc1cc(-c2nnc(CSc3nnc(N)s3)o2)cc(OC)c1OC	0%	12%	-1%	-6%[46.1 µM]
O=C(/C=C/Nc1ccccc1)c1ccccc1	-11%	1%	0%	0%
Cc1ccc(-n2nc3ccc(N)cc3n2)c(C)c1	-17%	-10%	4%	/
COc1ccccc1COn1c(=O)c(-c2ccco2)[n+]([O-])c2ccccc21	-3%	50µM*	0%	-3%
CCOC(=O)NC1(NC(C)C)Oc2ccccc2O1	-4%	?	1%	4%
CCNC(=S)NNc1ccccc1	-2%	35µM*	/	-3%
CC(c1ccccc1)C1CC(=O)N(CC(=O)O)C1=O (stereo not given)	11%	13%	-3%	0%
CC(=O)c1cn(CC(=O)Nc2cccc(C)c2C)c2ccccc12	2%	45µM*	/	2%
CC(C)NC(=O)COC(=O)/C=C/c1ccco1	-1%	50µM*	-1%	8%[46.1 µM]
